Data on eight sequences can be found in paper PMC7862700, “An all-to-all approach to the identification of sequence-specific readers for epigenetic DNA modifications on cytosine”.

What all share (assay): DAPPL (digital affinity profiling via proximity ligation, sequencing); 10 mM Tris-HCl pH 7.5, 50 mM NaCl, 1 mM DTT, 4% glycerol, room temperature, 30 min; GST-TFs on glutathione beads, 16-mer random dsDNA library, 0.1% formaldehyde crosslink after washing; high values mean tight binding
What all share (details): protein: recombinant; tags: N-terminal GST; dsDNA, one strand shown

In one assay the target is T1, FLI1 (Homo sapiens, UniProt Q01543 1-452).
T1 sequence: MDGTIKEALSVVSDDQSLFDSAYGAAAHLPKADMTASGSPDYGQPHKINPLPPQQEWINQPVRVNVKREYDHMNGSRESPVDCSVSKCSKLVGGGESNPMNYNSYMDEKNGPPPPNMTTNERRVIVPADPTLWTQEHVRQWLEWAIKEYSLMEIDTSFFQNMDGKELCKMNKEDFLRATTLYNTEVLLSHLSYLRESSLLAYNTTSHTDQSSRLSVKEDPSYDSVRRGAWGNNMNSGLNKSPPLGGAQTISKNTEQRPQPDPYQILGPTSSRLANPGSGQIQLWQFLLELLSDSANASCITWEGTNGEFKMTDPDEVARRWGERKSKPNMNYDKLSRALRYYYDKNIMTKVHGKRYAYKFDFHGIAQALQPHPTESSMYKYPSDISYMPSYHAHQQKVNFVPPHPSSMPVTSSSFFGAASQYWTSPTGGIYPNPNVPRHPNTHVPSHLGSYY
In a few lines:
(§1)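 Binding signal is given per hexamer as its read frequency for a factor divided by its frequency in the tag-only sample. GST-fused human transcription factors were expressed in yeast, captured on glutathione beads, barcoded with DNA and pooled with that sample, then incubated with 200 nmole of a 16-mer random double-stranded DNA library in Tris/NaCl/DTT/glycerol buffer for 30 min at room temperature. The pools were then washed, crosslinked, proximity-ligated, amplified by PCR and sequenced on an Illumina NextSeq500.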

A further assay concerns the target T2, ELK1 (Homo sapiens, UniProt P19419 1-428).
T2 sequence: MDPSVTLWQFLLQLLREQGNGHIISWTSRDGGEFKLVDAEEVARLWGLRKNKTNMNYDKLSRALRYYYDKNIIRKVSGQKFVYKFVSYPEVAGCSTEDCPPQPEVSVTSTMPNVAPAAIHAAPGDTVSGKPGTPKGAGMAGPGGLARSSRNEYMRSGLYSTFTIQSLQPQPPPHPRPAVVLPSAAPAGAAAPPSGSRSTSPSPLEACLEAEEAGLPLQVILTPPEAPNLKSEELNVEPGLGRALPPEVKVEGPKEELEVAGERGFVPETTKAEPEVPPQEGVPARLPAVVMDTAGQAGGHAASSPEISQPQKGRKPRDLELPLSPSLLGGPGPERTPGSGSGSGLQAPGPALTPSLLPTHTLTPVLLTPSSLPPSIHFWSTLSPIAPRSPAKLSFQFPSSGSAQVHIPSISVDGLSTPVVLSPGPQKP
In outline:
as §1

A further assay deals with T3, GABPA (Homo sapiens, UniProt Q06546 1-454).
T3 sequence: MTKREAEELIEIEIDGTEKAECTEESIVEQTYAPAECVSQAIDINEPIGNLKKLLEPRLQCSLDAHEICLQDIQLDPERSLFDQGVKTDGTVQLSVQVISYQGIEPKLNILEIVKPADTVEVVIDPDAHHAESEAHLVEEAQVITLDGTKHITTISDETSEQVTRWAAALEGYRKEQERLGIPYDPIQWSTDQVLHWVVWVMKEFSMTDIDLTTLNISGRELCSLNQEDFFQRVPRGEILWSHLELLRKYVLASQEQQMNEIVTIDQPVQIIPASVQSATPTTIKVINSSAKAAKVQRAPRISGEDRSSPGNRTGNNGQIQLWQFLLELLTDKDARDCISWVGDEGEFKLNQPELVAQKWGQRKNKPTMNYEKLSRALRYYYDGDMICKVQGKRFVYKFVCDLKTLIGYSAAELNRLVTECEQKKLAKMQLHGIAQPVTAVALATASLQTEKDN
In a few lines:
as §1

The next assay has as its target T4, ERG (Homo sapiens, UniProt P11308 1-479).
T4 sequence: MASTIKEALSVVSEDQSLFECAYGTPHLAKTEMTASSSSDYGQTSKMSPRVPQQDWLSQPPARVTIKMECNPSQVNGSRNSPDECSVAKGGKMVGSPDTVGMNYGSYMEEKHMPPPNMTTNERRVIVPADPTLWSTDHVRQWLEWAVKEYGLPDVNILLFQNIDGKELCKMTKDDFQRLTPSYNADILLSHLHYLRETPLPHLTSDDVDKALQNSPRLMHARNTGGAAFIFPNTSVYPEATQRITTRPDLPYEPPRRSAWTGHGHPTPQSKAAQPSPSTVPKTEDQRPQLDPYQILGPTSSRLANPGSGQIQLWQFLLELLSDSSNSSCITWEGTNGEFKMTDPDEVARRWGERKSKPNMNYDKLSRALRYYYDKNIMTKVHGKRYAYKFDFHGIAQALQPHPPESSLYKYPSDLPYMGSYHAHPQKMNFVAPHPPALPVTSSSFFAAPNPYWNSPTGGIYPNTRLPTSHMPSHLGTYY
In a few lines: as §1

The next assay addresses ELF1 (Homo sapiens, UniProt P32519 1-619). In a few lines: as §1
A further assay deals with T5, EHF (Homo sapiens, UniProt Q9NZC4 1-300).
T5 sequence: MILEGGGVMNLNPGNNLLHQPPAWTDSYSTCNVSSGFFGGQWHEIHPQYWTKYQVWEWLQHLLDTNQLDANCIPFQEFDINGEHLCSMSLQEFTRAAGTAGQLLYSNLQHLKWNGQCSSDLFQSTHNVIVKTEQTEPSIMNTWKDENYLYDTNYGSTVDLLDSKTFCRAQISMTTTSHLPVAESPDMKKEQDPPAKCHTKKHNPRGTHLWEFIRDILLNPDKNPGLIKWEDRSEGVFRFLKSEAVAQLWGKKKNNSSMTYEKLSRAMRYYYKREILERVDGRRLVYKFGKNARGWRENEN
In a few lines: as §1

Another assay concerns the target SPI1 (Homo sapiens, UniProt P17947 1-270). In outline:
as §1

The target in a further assay is SPIB (Homo sapiens, UniProt Q01892 1-262). In a few lines:
as §1

Another assay has as its target T6, ELK3 (Homo sapiens, UniProt P41970 1-407).
T6 sequence: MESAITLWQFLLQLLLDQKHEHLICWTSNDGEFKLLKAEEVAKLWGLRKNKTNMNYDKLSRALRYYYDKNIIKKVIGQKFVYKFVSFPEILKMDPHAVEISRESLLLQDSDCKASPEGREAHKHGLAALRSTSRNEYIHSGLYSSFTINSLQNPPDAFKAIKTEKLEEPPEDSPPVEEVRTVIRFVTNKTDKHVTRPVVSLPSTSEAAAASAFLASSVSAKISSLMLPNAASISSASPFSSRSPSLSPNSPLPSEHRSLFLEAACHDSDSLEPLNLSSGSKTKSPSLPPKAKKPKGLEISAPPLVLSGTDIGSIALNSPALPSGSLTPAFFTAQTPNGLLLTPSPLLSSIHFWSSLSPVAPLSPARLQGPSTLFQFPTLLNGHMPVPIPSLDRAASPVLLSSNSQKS
In outline: as §1

Sequence of ELF1 (P32519 whole entry): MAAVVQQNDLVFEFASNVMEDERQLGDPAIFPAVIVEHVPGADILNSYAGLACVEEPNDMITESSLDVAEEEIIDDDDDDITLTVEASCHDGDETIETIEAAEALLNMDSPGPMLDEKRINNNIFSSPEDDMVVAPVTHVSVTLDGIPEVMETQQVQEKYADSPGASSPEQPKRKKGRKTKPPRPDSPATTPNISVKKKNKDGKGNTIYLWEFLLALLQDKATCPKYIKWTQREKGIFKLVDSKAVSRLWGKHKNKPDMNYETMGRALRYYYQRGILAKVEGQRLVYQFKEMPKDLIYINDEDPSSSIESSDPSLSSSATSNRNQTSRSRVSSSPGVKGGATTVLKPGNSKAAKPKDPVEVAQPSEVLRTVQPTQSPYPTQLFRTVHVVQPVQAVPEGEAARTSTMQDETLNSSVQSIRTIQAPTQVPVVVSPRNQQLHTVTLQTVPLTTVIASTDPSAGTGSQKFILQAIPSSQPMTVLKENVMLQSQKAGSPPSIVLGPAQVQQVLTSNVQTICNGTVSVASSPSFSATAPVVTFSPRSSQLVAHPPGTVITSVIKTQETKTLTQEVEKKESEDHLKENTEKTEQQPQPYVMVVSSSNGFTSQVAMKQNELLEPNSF
Sequence of SPIB (Q01892 whole entry): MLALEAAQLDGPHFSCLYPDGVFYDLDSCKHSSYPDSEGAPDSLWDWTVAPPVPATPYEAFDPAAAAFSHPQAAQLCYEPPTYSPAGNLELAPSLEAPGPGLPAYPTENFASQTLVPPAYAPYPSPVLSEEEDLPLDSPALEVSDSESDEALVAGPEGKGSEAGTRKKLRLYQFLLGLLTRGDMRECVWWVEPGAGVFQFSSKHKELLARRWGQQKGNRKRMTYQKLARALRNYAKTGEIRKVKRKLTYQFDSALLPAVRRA

In the case of ACCTTG, the binding signal with FLI1 is 1.27 fold enrichment (6-mer frequency, TF over GST control); in the assay with ELK1, 1.37 fold enrichment (6-mer frequency, TF over GST control); with GABPA, 1.24 fold enrichment (6-mer frequency, TF over GST control); with ERG, 1.1 fold enrichment (6-mer frequency, TF over GST control); with ELF1, 1.21 fold enrichment (6-mer frequency, TF over GST control); with EHF it was 1.3 fold enrichment (6-mer frequency, TF over GST control). Moreover, the binding signal is 1.17 fold enrichment (6-mer frequency, TF over GST control) with SPI1; 1.18 fold enrichment (6-mer frequency, TF over GST control) in the assay with SPIB; 1.38 fold enrichment (6-mer frequency, TF over GST control) in the assay with ELK3.
For the sequence TGCGAC, the binding signal in the assay with FLI1 is 1.2 fold enrichment (6-mer frequency, TF over GST control); in the assay with ELK1, 1.25 fold enrichment (6-mer frequency, TF over GST control); with GABPA, 1.21 fold enrichment (6-mer frequency, TF over GST control); with ERG it was 1.26 fold enrichment (6-mer frequency, TF over GST control); with ELF1, 1.22 fold enrichment (6-mer frequency, TF over GST control); with EHF, 1.13 fold enrichment (6-mer frequency, TF over GST control). Also, the binding signal with SPI1 is 1.24 fold enrichment (6-mer frequency, TF over GST control); with SPIB it was 1.27 fold enrichment (6-mer frequency, TF over GST control); with ELK3, 1.16 fold enrichment (6-mer frequency, TF over GST control).
With AATGAA, the binding signal is 1.11 fold enrichment (6-mer frequency, TF over GST control) in the assay with FLI1; 1.1 fold enrichment (6-mer frequency, TF over GST control) in the assay with ELK1; 1.22 fold enrichment (6-mer frequency, TF over GST control) in the assay with GABPA; 1.21 fold enrichment (6-mer frequency, TF over GST control) in the assay with ERG; 1.15 fold enrichment (6-mer frequency, TF over GST control) with ELF1; 1.18 fold enrichment (6-mer frequency, TF over GST control) in the assay with EHF. For the same sequence, the binding signal is 1.24 fold enrichment (6-mer frequency, TF over GST control) in the assay with SPI1; 1.2 fold enrichment (6-mer frequency, TF over GST control) with SPIB; 1.26 fold enrichment (6-mer frequency, TF over GST control) with ELK3.
For ACGTAC, the binding signal with FLI1 is 1.24 fold enrichment (6-mer frequency, TF over GST control); with ELK1 it was 1.16 fold enrichment (6-mer frequency, TF over GST control); with GABPA, 1.13 fold enrichment (6-mer frequency, TF over GST control); with ERG it was 1.08 fold enrichment (6-mer frequency, TF over GST control); with ELF1, 1.16 fold enrichment (6-mer frequency, TF over GST control); in the assay with EHF, 1.15 fold enrichment (6-mer frequency, TF over GST control). Moreover, the binding signal is 1.18 fold enrichment (6-mer frequency, TF over GST control) with SPI1; 1.11 fold enrichment (6-mer frequency, TF over GST control) in the assay with SPIB; 1.19 fold enrichment (6-mer frequency, TF over GST control) with ELK3.
Regarding CCGTCA, the binding signal with FLI1 was 1.24 fold enrichment (6-mer frequency, TF over GST control); with ELK1, 1.3 fold enrichment (6-mer frequency, TF over GST control); with GABPA it was 1.19 fold enrichment (6-mer frequency, TF over GST control); in the assay with ERG, 1.31 fold enrichment (6-mer frequency, TF over GST control); in the assay with ELF1, 1.28 fold enrichment (6-mer frequency, TF over GST control); with EHF, 1.16 fold enrichment (6-mer frequency, TF over GST control). Also, the binding signal with SPI1 was 1.18 fold enrichment (6-mer frequency, TF over GST control); with SPIB it was 1.2 fold enrichment (6-mer frequency, TF over GST control); with ELK3 it was 1.15 fold enrichment (6-mer frequency, TF over GST control).
On to CTTACT, for which the binding signal with FLI1 was 1.38 fold enrichment (6-mer frequency, TF over GST control); with ELK1, 1.31 fold enrichment (6-mer frequency, TF over GST control); with GABPA, 1.3 fold enrichment (6-mer frequency, TF over GST control); with ERG, 1.27 fold enrichment (6-mer frequency, TF over GST control); with ELF1, 1.29 fold enrichment (6-mer frequency, TF over GST control); in the assay with EHF it was 1.34 fold enrichment (6-mer frequency, TF over GST control). Also, the binding signal with SPI1 was 1.3 fold enrichment (6-mer frequency, TF over GST control); in the assay with SPIB, 1.27 fold enrichment (6-mer frequency, TF over GST control); in the assay with ELK3, 1.34 fold enrichment (6-mer frequency, TF over GST control).
Regarding GTTCAC, the binding signal with FLI1 was 1.23 fold enrichment (6-mer frequency, TF over GST control); in the assay with ELK1 it was 1.23 fold enrichment (6-mer frequency, TF over GST control); with GABPA, 1.32 fold enrichment (6-mer frequency, TF over GST control); with ERG, 1.21 fold enrichment (6-mer frequency, TF over GST control); with ELF1, 1.16 fold enrichment (6-mer frequency, TF over GST control); with EHF, 1.13 fold enrichment (6-mer frequency, TF over GST control). For the same sequence, the binding signal is 1.18 fold enrichment (6-mer frequency, TF over GST control) with SPI1; 1.19 fold enrichment (6-mer frequency, TF over GST control) with SPIB; 1.18 fold enrichment (6-mer frequency, TF over GST control) with ELK3.
CGACCT: the binding signal in the assay with FLI1 was 1.44 fold enrichment (6-mer frequency, TF over GST control); in the assay with ELK1, 1.44 fold enrichment (6-mer frequency, TF over GST control); with GABPA, 1.54 fold enrichment (6-mer frequency, TF over GST control); with ERG, 1.46 fold enrichment (6-mer frequency, TF over GST control); in the assay with ELF1 it was 1.6 fold enrichment (6-mer frequency, TF over GST control); with EHF it was 1.39 fold enrichment (6-mer frequency, TF over GST control). Further, the binding signal with SPI1 is 1.4 fold enrichment (6-mer frequency, TF over GST control); with SPIB, 1.63 fold enrichment (6-mer frequency, TF over GST control); with ELK3, 1.7 fold enrichment (6-mer frequency, TF over GST control).
